SMILES strings stand for the structures.

These results are taken from PMC7826789 (International Journal of Molecular Sciences, 2021).

The test system of assay [1] is SRC.
Assay [2] concerns SRMS.
For assay [3], the system named is STK10.
Assay [4] deals with STK16.
The subject of assay [5] is TAK1.
For assay [6], the system named is STK17B.
The subject of assay [7] is STK36.
The subject of assay [8] is TAOK3.
Assay [9] relates to TBK1.

Take `COc1cc2ncnc(Nc3cccc(Cl)c3F)c2cc1O[C@H]1CC[C@H]([C@@H]2NCCNC2=O)CC1` [BI00133844]: in assay [1], the Kinases covered result is “SRC”.

On to `CCCS(=O)(=O)Nc1ccc(F)c(-n2cc(-c3cncc(OC)c3)nn2)c1F` [BI00865461], for which, in assay [2], the Kinases covered result was “SRMS”.

Turning to `COc1cc2ncn(-c3cc(OCC4CCCO4)c(C(N)=O)s3)c2cc1OC` (centres unmarked) [GSK204607], the Kinases covered entry in assay [3] is recorded as “STK10”.

On to `COc1ccc2cc(-c3c(-c4ccncc4)nc(-c4ccc(S(C)(=O)=O)cc4C)n3C)ccc2c1` [SB-633825], for which, in assay [3], the Kinases covered result is reported as “STK10”.

Turning to `CC(C)N1CC(=O)N(C)c2cnc(Nc3cccc(S(=O)(=O)CCN4CCOCC4)c3)nc21` [BI00009348], the Kinases covered result in [4] is “STK16”; in assay [5] it was “TAK1”.

For `C[C@@H]1CCNC(=O)c2cc3ccc(C(=O)Nc4nc5ccccc5n4CCCN(C)C)cc3n21` [BI00645435], the Kinases covered entry in [6] was “STK17B”.

As to `CNc1nc(-c2ccc3c(N)n[nH]c3c2)cc(N2C[C@@H](C(=O)Nc3ccccc3)CC[C@H]2C)n1` [GSK2298859], in [6], the Kinases covered entry is given as “STK17B”.

For the molecule `O=C(Nc1cccc(-c2nn3ncccc3c2-c2ccnc(Nc3cccnc3)n2)c1)c1c(F)cccc1F` [GSK312879], the Kinases covered result in assay [7] is “STK36”.

Take `COC[C@@H](C)N[C@H]1CC[C@H](Nc2cc(-c3cccc(NCC4(C#N)CCOCC4)n3)c(Cl)cn2)CC1` [NVP-2]: the Kinases covered result in [8] is “TAOK3”.

Regarding `CN(C)C/C=C/C(=O)Nc1ccc(C(=O)Nc2cccc(Nc3ncc(Cl)c(-c4c[nH]c5ccccc45)n3)c2)cc1` [THZ1], the Kinases covered result in assay [9] is on record as “TBK1”.
